Shown are actives, neighbours in structure and some others; about 4.1% of the full set was active somewhere.
hgDAF-12 ag: agonists of H. glycines DAF-12 nuclear receptor | 370,000 compounds, 1.8% hits | activation, % at 6.8 µM | HEK293 GAL4-hgDAF12 UAS-luciferase reporter, agonist luminescence; normalized to butyrate control;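 active means activation above a cutoff set at the mean of all screened compounds plus 3 SD, cut at about 10% in these data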;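 further: 0% = DMSO wells and 100% = sodium butyrate wells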
hcDAF12 agonist: H. contortus DAF-12 activation, primary screen | HEK293 hcDAF-12 lit1-tk-luc reporter, luminescence; 0% DMSO, 100% Δ7-dafachronic acid | activation, % at 6.8 µM | 370,000 compounds, 1.4% hits;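 active means activation above the mean of all tested compounds plus 3 SD, cut at about 5.5% in these data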;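 further: 100% = response to 3 µM Δ7-dafachronic acid high control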
ssDAF12 agonist: S. stercoralis DAF-12 activation, primary screen | HEK293 ssDAF-12/GRIP1 lit1-tk-luc reporter, luminescence; % of 3 µM dafachronic acid response | activation, % at 6.8 µM | 370,000 compounds, 1% hits | AID 652126;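 active means activation above the mean over all tested compounds plus 3 SD, cut at about 0.9% in these data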;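 further: 0% = DMSO-only wells and 100% = 3 µM delta7-dafachronic acid wells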
DAX1 inh-1: inhibitors of DAX1 repression of SF-1 activated StAR promoter; HEK293T StAR-luciferase reporter, SF-1/DAX-1 repression relief; inhibition, % at 6.8 µM; 370,000 compounds, 1.1% hits; AID 652010;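 active means inhibition above the mean over all tested compounds plus 3 SD, cut at about 3.6% in these data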;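 further: 0% = DAX-1 cells with DMSO and 100% = cells lacking DAX-1 with DMSO; higher inhibition means more luminescence from relief of DAX-1 repression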
DAX1 inh-2: NR0B1 (DAX1) inhibition; HEK293 Gal4-DAX1 luciferase reporter, luminescence; inhibition, % at 6.75 µM; 340,000 compounds, 0.99% hits; AID 504766;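 active means inhibition above the mean over all tested compounds plus 3 SD, cut at about 4.2% in these data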;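 further: 0% = DAX1-transfected cells with DMSO and 100% = empty-vector control cells with DMSO; inhibition shows as a rise in luminescence from relieved DAX1 repression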
Target sequence (P51843 207-470 limits assumed): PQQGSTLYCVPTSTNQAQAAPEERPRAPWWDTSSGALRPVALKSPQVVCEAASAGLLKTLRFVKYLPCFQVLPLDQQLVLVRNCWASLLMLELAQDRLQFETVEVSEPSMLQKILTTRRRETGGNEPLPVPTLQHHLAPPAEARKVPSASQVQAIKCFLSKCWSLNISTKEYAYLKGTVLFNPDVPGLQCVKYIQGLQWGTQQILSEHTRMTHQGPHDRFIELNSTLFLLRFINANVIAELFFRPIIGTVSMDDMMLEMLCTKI
DAX1 inh confirm: confirmation of human DAX1 (NR0B1) inhibitors; inhibition, % at 6.8 µM; 2,400 compounds, 87% hits; HEK293T StAR-promoter luciferase reporter, SF-1/DAX-1 repression; shares compounds with DAX1 inh-1;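 active means inhibition above the average of every tested compound plus 3 SD, cut at about 3.8% in these data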;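 further: 0% = DAX-1 cells with DMSO and 100% = no DAX-1 control cells with DMSO; active compounds raise luminescence by relieving repression of the StAR reporter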
Target sequence (P51843 whole entry, looked up): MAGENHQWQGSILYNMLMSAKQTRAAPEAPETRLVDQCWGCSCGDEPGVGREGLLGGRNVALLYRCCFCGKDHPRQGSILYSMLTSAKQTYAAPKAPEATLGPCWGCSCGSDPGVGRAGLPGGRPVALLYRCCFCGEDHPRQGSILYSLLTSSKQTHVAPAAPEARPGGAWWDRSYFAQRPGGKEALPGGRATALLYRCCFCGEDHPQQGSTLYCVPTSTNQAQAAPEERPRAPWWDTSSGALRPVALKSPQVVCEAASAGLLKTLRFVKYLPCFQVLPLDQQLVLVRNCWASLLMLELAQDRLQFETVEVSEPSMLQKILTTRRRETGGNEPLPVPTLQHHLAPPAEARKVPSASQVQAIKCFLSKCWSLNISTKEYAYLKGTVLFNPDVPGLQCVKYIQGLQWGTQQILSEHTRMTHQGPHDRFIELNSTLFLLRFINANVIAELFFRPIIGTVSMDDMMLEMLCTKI
SF1 mutant ctr: counter-screen for DAX1 inhibitors: nonselective inhibitors with SF-1 AF2 mutant. AID 652136. HEK293 StAR-luciferase, luminescence. 2,400 compounds, 78% hits. inhibition, % at 6.8 µM. shares compounds with DAX1 inh-1;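 active means inhibition above the mean of all tested compounds plus 3 SD, cut at about 3% in these data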;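 further: 0% = DAX-1 transfected cells with DMSO and 100% = cells without DAX-1 with DMSO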
The depositor's hits bear a star; . = no result shown.

SMILES	hgDAF-12 ag	hcDAF12 agonist	ssDAF12 agonist	DAX1 inh-1	DAX1 inh-2	DAX1 inh confirm	SF1 mutant ctr
CN(Cc1ccco1)C(=O)CN1C(=O)C2(OCCCO2)c2ccccc21	1.0	-0.8	-0.8	1.6	.	.	.
Cc1ccc(-c2nc(C3CCCN(S(=O)(=O)c4ccccc4)C3)no2)cc1 (stereo not drawn)	-0.5	-2.7	-1.3	0.0	.	.	.
O=C(N/N=C/c1cccnc1)c1cc(-c2ccccc2)nc2ccccc12	-0.1	-1.3	-1.3	-0.5	-1.1	.	.
O=C(NC1CCCCCCC1)c1cc([N+](=O)[O-])ccc1Cl	1.7	-0.2	-1.1	-0.8	0.2	.	.
C/C(=N\NC(=S)Nc1cc(S(=O)(=O)N2CCOCC2)ccc1Cl)c1ccccc1F	-2.6	-1.1	-1.5	-0.7	-0.9	.	.
CC1CCC(NC(=O)Cn2ncc3ccccc32)CC1 (stereo not drawn)	1.6	1.8	-0.4	1.5	6.5*	.	.
O=C(NC1CCC1)c1ccc(C#Cc2cccc(F)c2)cn1	-1.9	-2.9	-1.0	-0.6	.	.	.
O=C(CSc1nnc(NC(=O)c2ccccc2F)s1)NCc1ccc(F)cc1	6.8	3.7	-0.1	6.8*	1.7	9.2*	3.7*
CC(C)N=C1NN=C(c2ccc(F)cc2)CS1	12.6*	4.7	-0.7	5.9*	0.6	11.0*	6.0*
Cc1ccsc1C(=O)OCC(=O)N(C)C1CCCCC1	12.5*	5.9*	0.2	10.3*	0.6	10.6*	6.3*
O=C(CSc1nc(=O)n2ccccc2n1)OCc1ccccc1	2.1	0.1	-0.6	1.1	-0.7	.	.
CCOc1ccc(-n2c(SCC(=O)Nc3cccc4ccccc34)nnc2-c2ccncc2)cc1	-0.5	-2.0	-0.2	-2.6	.	.	.
Cc1nc(NC(=O)CSC2=NCCS2)sc1C(=O)N(C)C	3.4	1.7	-0.8	12.5*	0.1	11.0*	4.5*
O=C(CSc1nnc(-c2cccs2)o1)c1cccc([N+](=O)[O-])c1	-2.6	-0.7	-1.4	-0.3	.	.	.
COc1ccc(C(=O)N=c2sc3c(C)ccc(OC)c3n2C)cc1	12.9*	5.0	0.4	4.8*	3.8	3.2	-3.7
O=C(CSc1nc2[nH]c(=O)cc(O)c2s1)Nc1cccc(Br)c1	-0.5	-0.2	-1.2	5.7*	0.8	2.2	2.1
O=C(N/N=C/c1cccc2ccccc12)c1cccc(F)c1	7.9	3.0	-0.3	5.1*	0.5	1.6	1.8
O=C(NCCCN1CCOCC1)c1ccc(Cl)cc1[N+](=O)[O-]	-0.2	-0.4	-1.4	-0.1	4.6*	.	.
COCCn1c(CN2CCN(c3cccc(Cl)c3)CC2)nc2c1c(=O)n(C)c(=O)n2C	-3.0	-4.0	-1.8	-3.8	-1.4	.	.
Cc1ccc(-c2cc(-c3nnc(SCC(=O)Nc4cccc5ccccc45)n3N)[nH]n2)cc1	-1.1	-0.3	-0.6	-0.2	.	.	.
O=c1c(Br)c(N2CCCCC2)cnn1-c1ccccc1	13.2*	3.4	-0.6	4.6*	4.5*	10.5*	8.3*
COc1ccccc1C(=O)Nc1nnc(SCC(=O)NCC2CCCO2)s1 (stereo not drawn)	11.1*	4.6	-0.7	10.1*	1.3	9.6*	9.2*
O=C(c1cc(-c2ccc(Cl)cc2Cl)on1)N1CCOCC1	6.5	4.2	0.0	6.1*	-2.7	7.9*	1.8
Cc1ccc(NC(=O)CN2C(=O)CCSc3ccccc32)cc1C	-2.8	-2.6	-1.4	-1.2	.	.	.
O=C(Nc1ccc(Cl)cc1)O[C@@H]1CC[C@@]23CCCN2C(=O)CCC[C@H]3C1	-2.1	-3.0	-1.9	.	.	.	.
SMILES	hgDAF-12 ag	hcDAF12 agonist	ssDAF12 agonist	DAX1 inh-1	DAX1 inh-2	DAX1 inh confirm	SF1 mutant ctr
Cc1ccc(N=Nc2c(C)[nH]n(C(N)=S)c2=O)cc1	5.9	2.8	1.0*	1.0	1.7	.	.
O=C(NC1CCCCC1)OC[C@@H]1CSCCS(=O)(=O)N1	-1.7	-0.8	-1.1	2.0	.	.	.
CCOc1ccccc1CNCCO	-1.5	0.4	-1.2	0.1	0.9	.	.
O=C(CCS(=O)(=O)c1ccccc1)N1CCN(c2ccccc2)CC1	4.7	5.1	-0.7	9.3*	0.5	6.8*	3.7*
O=C(O)c1cccc(NC(=S)NC(=O)c2ccncc2)c1	3.0	-0.3	-1.1	-0.4	0.2	.	.
FC(F)(F)c1ccc2nc(CNc3nc(N4CCOCC4)nc4c3ncn4-c3ccsc3)[nH]c2c1	-9.5	-5.5	-2.0	.	.	.	.
COCCn1c(C)cc(C(=O)CN2C(=O)NC3(CCCCCC3)C2=O)c1C	8.3	2.5	-0.4	6.8*	1.8	4.5*	2.8
O=C(NC1CCCC1)c1cc(-c2ccc(Cl)c(Cl)c2)on1	4.2	0.9	-0.2	0.4	-0.1	.	.
CN(C)c1ccc(NC(=O)c2cnsn2)cc1	10.4	3.5	-0.5	6.3*	-0.7	7.4*	1.7
CCCCOC(=O)c1nnc(-c2ccccc2)o1	-1.7	0.0	-1.8	-0.2	5.1*	.	.
ClCCn1cnc2c(SCc3ccccc3)ncnc21	-1.6	1.2	-1.3	7.5*	-3.8	-1.1	-5.9
COc1ccc(-n2ncc3c(N4CCC(C)CC4)ncnc32)cc1	10.5*	6.5*	0.7	6.6*	-1.2	12.4*	4.5*
CC(C)Cn1cc(C(=O)NCCCN2CCC(C)CC2)c2c3ccccc3n(C)c2c1=O	-1.9	3.3	-0.8	1.6	5.3*	.	.
CSc1ccc(Cl)c(C(=O)Nc2ccc(Cl)cn2)c1	3.2	-0.6	-1.2	0.3	0.3	.	.
Cc1ccc(C(=O)n2nc(-c3ccccc3)nc2NCc2ccco2)cc1	0.9	-0.5	-1.3	0.8	-0.2	.	.
c1coc(CSc2ncnc3c2oc2ccccc23)c1	5.0	2.7	0.2	0.3	5.7*	.	.
COC(=O)C1=C(C)N(C)C(=NCC2CC2)NC1c1cccc(F)c1 (stereo not drawn)	-0.4	1.1	0.1	2.2	.	.	.
COc1ccc(-c2nnc(N(C)C(=O)C3CCOC3)s2)cc1 (stereo not drawn)	6.3	0.1	-0.9	0.1	1.1	.	.
Cc1cc(C(=O)CSc2nnc(N)s2)c(C)n1C1CC1	4.1	0.2	0.1	5.6*	1.5	4.1*	2.8
CCC(=O)C1CCCN(C(=O)c2ccc3nc(-c4cccc(OC)c4)oc3c2)C1 (stereo not drawn)	9.5	4.8	-0.2	7.0*	0.4	8.3*	5.7*

Screens deposited in PubChem by The Scripps Research Institute Molecular Screening Center.
